# Laboratory results reported in the supplement of paper PMC6555819.
# What was measured:
# Test in all cases: PBM binding z-score (relative to random genomic background probes); higher = stronger binding; sequences stand for … in GC…GCGATTGACAGCGTAGAATGAAGG
# [1] = system: RARb homodimer (NR concentration 270 nM)
# Procedure, shortened: (§1)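 Ligand-free nuclear receptor dimers were applied to custom Agilent 4×180K protein-binding microarrays whose double-stranded probes carried direct-repeat seeds, single-nucleotide variants, half-site ablations and random human genomic background sequences in 34-nt variable regions. Incubation lasted 1 h. Binding z-scores were computed against the random background probes from regression-normalized fluorescence.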
# [2] = system: RARg:RXRa (NR concentration 270 nM, RXRa partner concentration 90 nM)
# Procedure, shortened: as §1
# [3] = system: RARg homodimer (NR concentration 270 nM)
# Procedure, shortened: as §1
# [4] = system: RXRa DBDmut IVT, anti-RXR (DBD mutation: RXRa K156A/R161A, NR concentration 90 nM)
# Procedure, shortened: as §1
# [5] = system: RXRa homodimer (NR concentration 180 nM)
# Procedure, shortened: as §1
# [6] = system: THRa:RXRa (NR concentration 90 nM, RXRa partner concentration 90 nM)
# Procedure, shortened: as §1
# [7] = system: THRa homodimer (NR concentration 90 nM)
# Procedure, shortened: as §1
# [8] = system: VDR homodimer (NR concentration 270 nM)
# Procedure, shortened: as §1
Sequence,PBM binding z-score [1],PBM binding z-score [2],PBM binding z-score [3],PBM binding z-score [4],PBM binding z-score [5],PBM binding z-score [6],PBM binding z-score [7],PBM binding z-score [8]
AGAACGAGGGCACGCTGAGTTGATGGCAGAGTAG,1.37,2.06,2.33,1.76,1.53,1.89,0.0857,1.71
CGAACTAGGTCAAGGTCAGTGAATCTCCGCACGC,4.79,5.23,6.17,2.29,4.11,3.86,3.15,2.14
ATCTCTAGGTAAAGATAGTTCAGGGAATGCAAAT,0.997,0.771,0.846,0.0937,0.459,0.742,0.0152,0.47
TGAATGAGGTTTTAAGATCAGGGAACGTTGCAAA,-0.344,-0.157,-0.0698,-0.731,-0.145,0.308,-0.308,-0.172
GCATATAGGTAATACAAGGTGAAAGTTCGATTGT,1.57,0.972,0.602,0.513,1.5,4.27,1.28,0.723
CCGACTGGGGCAGAACGGTTACCATACCATCCGG,0.0428,-0.0938,0.284,-1.04,-0.293,-0.413,-0.791,-0.33
TAGCCTAGGTCATTCAGGAGCCAGTATAGAAAGC,2.45,4.25,4.41,1.37,2.96,2.68,0.478,1.09
AATACAGGGTCACAAGGCCAGAGTAGGTACGAAT,3.8,6.03,5.53,3.06,6.78,3.86,1.78,2.64
AATACATGGTCACTAGGCCAGAGTAGGTACGAAT,0.707,0.578,1.01,-0.405,0.58,-0.00579,-0.302,0.15
GATACAGGGTCAGCTAGAGGCCAGTGTATGGAAA,3.64,6.8,5.06,1.51,4.25,2.98,0.265,0.727
CGAAGGAGGGCATGAGTTGATAGCAAATGCCGAT,0.409,0.997,1.45,0.567,0.619,0.292,-0.803,0.969
CGTCCAGGGTCAGAGAGGTCAGTGAATGCCGAGT,5.27,6.18,6.48,2.79,6.28,4.29,2.13,5.45
CCTACTTGGTCAGGAGGTCACACACCGGATATGA,4.48,4.98,4.1,0.751,5.02,3.59,2.33,2.54
AAATGTAGGTTATCGGGTCATTCAGTTTGCGCAT,3.09,3.27,2.33,1.88,3.42,3.41,2.84,4
GCTAGTTGGTCAGTAAAAGGTCACACCCCGGTCG,5.28,5.17,4.3,0.0893,4.86,3.57,2.15,1.43
TAGCCTAGGTCATGCTGGCCAGTATAGTGTCGGC,3.02,3.72,4.32,0.579,2.71,3.03,0.898,-0.0948
CGCGAAAGGTCGTGCTCAGGTGAGTATACCAAAC,3.1,5.55,4.27,2.19,5.98,4.17,1.26,1.18
CCTAGTAGGTCAGGAGGTCACACACCGGATATGA,5.24,7.25,6.37,1.03,7.18,3.91,2.34,3.13
GCTAGTTGGTCAGTAAAAGGTCAGACACCGGTCG,4.8,4.68,4.27,0.252,3.55,2.64,0.737,0.607
GCATATAGGTAATACAAGGGGAAAGTCCGATTGT,-0.0469,0.247,0.368,0.734,0.3,1.94,-0.473,0.0263
GCGACTGGGGCATCAGCAGGTTAGCATAACTTAA,0.258,0.506,0.0514,-0.821,0.0592,0.204,-0.74,-0.612
GCTGATAGGTCAGGTTGGTCAGCTAACGGGTACG,3.37,3.84,4.49,0.3,2.6,1.46,-0.126,0.351
AGAATGAGGTTATTAATATCAGGGAATTGCGGTC,0.652,1.03,0.749,1.73,1.62,2.05,0.737,1.2
AATACAGGGTCATCGTAGACCAGAGTACGCACAG,3.31,5.66,5.19,3.73,6.72,3.67,1.24,4.03
AATACAGGGTCACTAGGCCGGAGTAGGTACGAAT,3.18,5.13,4.62,2.81,5.28,3.4,1.2,2.61
CAAACTAAGTCAAGGTCAAAGTCGGTTTGTGCCA,4.04,4.35,4.17,2.72,4.85,4,3.38,4.09
